37 compounds from PubChem BioAssay (Tox21) can be followed below.

Records with an inconclusive call do not appear. Calls of active or inactive are those of the source. Calls follow the shape of the dose curve; as a rule, active = well fitted activation curve with a large enough effect in the repeat runs; inconclusive = weak or mixed curves, or effect the other way; inactive = no such curve, though single readings can be large or run the other way.
% is scaled to controls: 0 for no effect and ±100 for the full control effect; potency is read from the fitted curve at half-maximal effect.

The test is described as follows: qHTS assay to identify small molecule agonists of the estrogen related receptor signaling pathway with the pleiotropic PPARgamma coactivator (PGC) from Tox21 10K library (AID 1224842). Also: nearly all actives have a fitted effect of over 15% in size. The following applies: PGC/ERR reporter cell line, luciferase ONE-Glo, 18 h; series mostly up to 92.4 µM; activation: at the top concentration. From the text: National Center for Advancing Translational Sciences [NCATS] NIH Chemical Genomics Center [NCGC] U.S. Environmental Protection Agency [EPA] National Institutes of Environmental Health Sciences [NIEHS] National Toxicology Program [NTP] Assay overview: Estrogen related receptors (ERRs), the first orphan nuclear receptors discovered, play an important role in the control of cellular energy metabolism. ERRs are required for high-energy production in response to the environmental challenges. The pleiotropic PPARgamma coactivator (PGC) is a major partner of ERR and a key regulator in energy homeostasis. Together they have been implicated in the etiology of metabolic disorders such as Type 2 diabetes and metabolic syndrome. ERR-alpha was also identified as an adverse marker for breast cancer progression; ERR-alpha-positive tumors have a poor prognosis. To screen and to identify environmental compounds that perturb the PGC/ERR signaling pathways could provide valuable information for potential therapeutic or preventive measures in the treatment of metabolic disease. For identifying PGC/ERR agonists, PGC/ERR cell line (provided by NTP) has been used to screen Tox21 10K library.
Assay Protocol Summary: The PGC/ERR cells were dispensed at 2,000 cells/5 ul/well in 1536-well white plates using a Multidrop dispenser. After the assay plates were incubated at a 37 C/5% CO2 incubator for 6 hours, 23 nL of compounds dissolved in DMSO, positive and negative controls or DMSO only was transferred to the assay plate by a pin tool. The plates were incubated at 37 C for 18 hours. 4 ul/well of One-Glo reagent was added into the assay plates using a Flying Reagent Dispenser. After 30-minute incubation at room temperature, the luminescence intensity in the plates was measured using a ViewLux plate reader.
Background: qHTS replaces the single test concentration by a dilution series.
Consider `Cc1cc(C)c(C(=O)P(=O)(c2ccccc2)c2ccccc2)c(C)c1`, for which the “activation” value is -24.7% (inactive).
Consider `O=Nc1ccc(Nc2ccccc2)cc1`, for which the Potency is 9.74 µM (active).
Regarding `O=P(OC(CCl)CCl)(OC(CCl)CCl)OC(CCl)CCl`, the “activation” value was -19.1% (inactive).
Consider `O=C(O)/C=C\C(=O)O`, for which the Potency result was “inactive”.
As for `Oc1c(I)cc(I)cc1I`, the “activation” value is -13% (inactive).
On the same count and under the same terms, then `CCN(CC)C(=O)Cl`, with 0.149% (inactive); and `O=C(c1ccccc1)C(Cl)Cl`, with -23.8% (inactive); and `Clc1nc(Cl)c(Cl)c(Cl)c1Cl`, with -3.06% (inactive).
On the same count and under the same terms, in the case of `Cc1ccc(N(SC(F)(Cl)Cl)S(=O)(=O)N(C)C)cc1` it was -33.6% (inactive).
Still for that read-out and setting: then `COc1cc(OC)c(OC)cc1C=O`, with -19.8% (inactive).
In the case of `O=[N+]([O-])c1cc(C(F)(F)F)ccc1Cl`, the “activation” value is 0.042% (inactive).
The same measure, in the same setting: then `O=C(Nc1ccccc1-c1ccc(Cl)cc1)c1cccnc1Cl`, with -0.349% (inactive); and `CO/C=C(/C(=O)OC)c1ccccc1Oc1cc(Oc2ccccc2C#N)ncn1`, with -17.6% (inactive); and `O=[N+]([O-])c1c(Cl)c(Cl)cc(Cl)c1Cl`, with 2.7% (inactive).
Turning to `O=[N+]([O-])c1cccc(Cl)c1Cl`, the “activation” value is -6.6% (inactive).
In the case of `Nc1ccc(Cl)cc1Cl`, the “activation” value is -1.55% (inactive).
On the same count and under the same terms, then `Cc1nnc2n1-c1sc(CCc3ccc(CC(C)C)cc3)cc1C(c1ccccc1Cl)=NC2C` (configuration not stated), with -25.7% [at 42.5 µM] (inactive); and `CCc1cccc(C)c1N`, with -2.04% (inactive).
The same measure, in the same setting: in the case of `CC(c1ccccc1)(c1ccc(O)cc1)c1ccc(O)cc1` it was -17.6% (inactive); in that of `COc1ccccc1[N+](=O)[O-]`, 4.16% (inactive).
On to `NC(=Nc1ccccc1)Nc1ccccc1`, for which the Potency is 12.2 µM (active).
As for `c1ccc2c(c1)Sc1ccccc1N2CC1CN2CCC1CC2` (configuration not stated), the “activation” value is -0.102% [at 42.5 µM] (inactive).
For `COc1ccc(C(c2ccc(OC)cc2)C(Cl)(Cl)Cl)cc1`, the “activation” value is -9.6% (inactive).
The same measure, in the same setting: then `N#Cc1cc([N+](=O)[O-])ccc1N`, with -8.91% (inactive); and `O=S(=O)(C(Cl)(Cl)Cl)C(Cl)(Cl)Cl`, with -37.2% (inactive).
`Oc1c(Cl)ccc(Cl)c1Cl`: the “activation” value was -11.2% (inactive).
In the case of `CN1CSC(=S)N(C)C1`, the Potency entry was “inactive”.
Take `O=C(O)/C=C/C(=O)O`: the Potency entry was “inactive”.
Regarding `CCC1C(=O)OCC1Cc1cncn1C` (configuration not stated), the “activation” value is 0.0193% [at 42.5 µM] (inactive).
Regarding `CC1COC(Cn2cncn2)(c2ccc(Oc3ccc(Cl)cc3)cc2Cl)O1` (configuration not stated), the “activation” value is -25.3% (inactive).
On the same count and under the same terms, in the case of `Cc1cccc(C)c1` it was 0.0599% (inactive); in that of `CC(N)C(=O)OC(C)(C)Cc1ccc(Cl)cc1` (configuration not stated), -0.119% [at 42.5 µM] (inactive); in that of `CCCCC(CC)COC(=O)c1ccc(C(=O)OCC(CC)CCCC)cc1` (configuration not stated), 0.396% (inactive).
Regarding `ClC1=C(Cl)[C@]2(Cl)[C@@H]3[C@@H](Cl)[C@H]4O[C@H]4[C@@H]3C1(Cl)C2(Cl)Cl`, the “activation” value is -6.02% (inactive).
The same measure, in the same setting: then `Nc1ccc(Cl)cc1[N+](=O)[O-]`, with -1.28% (inactive).
With `CCn1cc(C(=O)O)c(=O)c2ccc(C)nc21`, the Potency entry is “inactive”.
Turning to `Cc1cc(C(C)(C)c2ccc(O)c(C)c2)ccc1O`, the “activation” value was -21.4% (inactive).
